16 molecules from PubChem BioAssay (NCATS) can be followed below.

Test [1] is described as follows: Quantitative High-Throughput drug screen in 47 multiple myeloma cell lines against the NCATS MIPE library collection: ARD_JJKsccE7 cell viability assay (AID 1918929). Put shortly: (§1)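 Steps: seed 500 cells per well; pin-transfer MIPE 4.0 library; incubate 48 h at 37C, 5% CO2, humidified; add CellTiter-Glo, 5 min room temperature; read luminescence.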
Test [2] can be described thus: Quantitative High-Throughput drug screen in 47 multiple myeloma cell lines against the NCATS MIPE library collection: KMM1_JCRB cell viability assay (AID 1918960). Note: nearly all actives have a fitted effect of over 30% in size. Put shortly:
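Myeloma cells at 500 per well in 1536-well format treated with MIPE 4.0 library by pin transfer for 48 h at 37C, 5% CO2. Viability from ATP luminescence (CellTiter-Glo), normalized to DMSO (100%) and media-only (0%) wells.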

The nature of test [3]: Quantitative High-Throughput drug screen in 47 multiple myeloma cell lines against the NCATS MIPE library collection: KHM11_PLB cell viability assay (AID 1918962). Note: nearly all actives have a fitted effect of over 35% in size. Put shortly: (§2)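 Inhibition of cell viability is measured here. Each line was plated at 500 cells per well, treated with MIPE 4.0 drugs, kept 48 hours at 37C, then assayed for ATP content by CellTiter-Glo luminescence.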

Test [4] is described as follows: Quantitative High-Throughput drug screen in 47 multiple myeloma cell lines against the NCATS MIPE library collection: JIM3_ECACC cell viability assay (AID 1918963; note: nearly all actives have a fitted effect of over 35% in size). Put shortly: as §2
A short description of test [5]: Quantitative High-Throughput drug screen in 47 multiple myeloma cell lines against the NCATS MIPE library collection: JIM1_ECACC cell viability assay (AID 1918964). In outline: as §1
Test [6] is described as follows: Quantitative High-Throughput drug screen in 47 multiple myeloma cell lines against the NCATS MIPE library collection: INA6_PLB cell viability assay (AID 1918965; note: nearly all actives have a fitted effect of over 55% in size). Put shortly: (§3)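 qHTS of the MIPE 4.0 collection: 500 myeloma cells/well, 48 h drug exposure at 37C in 5% CO2, then CellTiter-Glo for 5 min at room temperature before luminescence reading.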
A short description of test [7]: Quantitative High-Throughput drug screen in 47 multiple myeloma cell lines against the NCATS MIPE library collection: JJN3_DSMZ cell viability assay (AID 1918966; note: nearly all actives have a fitted effect of over 50% in size). Put shortly: as §1
Test [8] is described as follows: Quantitative High-Throughput drug screen in 47 multiple myeloma cell lines against the NCATS MIPE library collection: Karpas25_ECACC cell viability assay (AID 1918968; note: nearly all actives have a fitted effect of over 35% in size). Put shortly:
as §1

The nature of test [9]: Quantitative High-Throughput drug screen in 47 multiple myeloma cell lines against the NCATS MIPE library collection: KMS27_JCRB cell viability assay (AID 1918970). Note: nearly all actives have a fitted effect of over 30% in size. In outline: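 Myeloma cells (500 per well) were exposed to MIPE 4.0 compounds for 48 h at 37 °C, 5% CO2; viability was read as ATP luminescence with CellTiter-Glo, normalized to DMSO-only (100%) and media-only (0%) wells.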

Test [10] in a line: Quantitative High-Throughput drug screen in 47 multiple myeloma cell lines against the NCATS MIPE library collection: KMS20_JCRB cell viability assay (AID 1918973). Note: nearly all actives have a fitted effect of over 45% in size. In outline:
as §1

Test [11] in a line: Quantitative High-Throughput drug screen in 47 multiple myeloma cell lines against the NCATS MIPE library collection: KMS21BM_JCRB cell viability assay (AID 1918974). The following applies: ATP luminescence, 48 h; viability: at 45.8 µM (top of the series) unless noted. Put shortly:
as §1

A short description of test [12]: Quantitative High-Throughput drug screen in 47 multiple myeloma cell lines against the NCATS MIPE library collection: NCIH929_DSMZ cell viability assay (AID 1918978). Note: nearly all actives have a fitted effect of over 35% in size. Put shortly: (§4)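 Viability after 48 h drug exposure was measured as ATP-dependent luminescence. Cells, 500 per well, sat at 37 °C under 5% CO2; DMSO wells set 100%, media-only wells 0%.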
Test [13] is described as follows: Quantitative High-Throughput drug screen in 47 multiple myeloma cell lines against the NCATS MIPE library collection: Karpas620_DSMZ cell viability assay (AID 1918959). Note: nearly all actives have a fitted effect of over 30% in size. In outline: as §2
Test [14] in a line: Quantitative High-Throughput drug screen in 47 multiple myeloma cell lines against the NCATS MIPE library collection: H1112_PLB cell viability assay (AID 1918967; note: nearly all actives have a fitted effect of over 30% in size). Put shortly:
as §1

Test [15] can be described thus: Quantitative High-Throughput drug screen in 47 multiple myeloma cell lines against the NCATS MIPE library collection: KMS12PE_JCRB cell viability assay (AID 1918972). Note: nearly all actives have a fitted effect of over 30% in size. In outline:
as §3

Test [16] can be described thus: Quantitative High-Throughput drug screen in 47 multiple myeloma cell lines against the NCATS MIPE library collection: MOLP8_DSMZ cell viability assay (AID 1918977). Note: nearly all actives have a fitted effect of over 45% in size. Put shortly: as §4
Test [17] in a line: Quantitative High-Throughput drug screen in 47 multiple myeloma cell lines against the NCATS MIPE library collection: Karpas417_ECACC cell viability assay (AID 1918961). The conditions noted are these: Karpas417 myeloma viability, CellTiter-Glo ATP luminescence, 48 h; viability (% of DMSO): at 45.8 µM (top of the series). In outline:
as §3

Test [18] is described as follows: Quantitative High-Throughput drug screen in 47 multiple myeloma cell lines against the NCATS MIPE library collection: KMS12BM_JCRB cell viability assay (AID 1918971). Note: nearly all actives have a fitted effect of over 35% in size. Put shortly:
(§5)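 Viability readout: CellTiter-Glo luminescence following 5 min room-temperature incubation with reagent. Prior exposure: 48 h, 37C, humidified 5% CO2, 500 cells per well.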

Test [19] in a line: Quantitative High-Throughput drug screen in 47 multiple myeloma cell lines against the NCATS MIPE library collection: KMS26_JCRB cell viability assay (AID 1918975). Note: nearly all actives have a fitted effect of over 45% in size. In outline:
as §5

Test [20] in a line: Quantitative High-Throughput drug screen in 47 multiple myeloma cell lines against the NCATS MIPE library collection: MMM1_PLB cell viability assay (AID 1918976). Note: nearly all actives have a fitted effect of over 35% in size. In outline:
as §4

SMILES strings stand for the structures. Results filed as inconclusive are left out. Calls of active or inactive are those of the source. Calls come from the whole dose curve; as a rule, active = well fitted curve in the direction sought with a large enough effect; inconclusive = small, poorly fitted or top-dose-only effect, or another doubt; inactive = no such curve, though single readings can be large; an effect the other way counts as inactive or inconclusive.
Potency is the fitted concentration of half-maximal effect.

Consider `CO[C@@H](C(=O)N1Cc2[nH]nc(NC(=O)c3ccc(N4CCN(C)CC4)cc3)c2C1)c1ccccc1`, for which the Potency in test [1] is 26.4 µM (active); in [2], 7.43 µM (active); in [3] it was 10.5 µM (active); in [4], 4.69 µM (active); in [5], 16.6 µM (active); in test [6], 0.372 µM (active). Also, the Potency was 23.5 µM (active) in [7]; 16.6 µM (active) in [8]; 23.5 µM (active) in [9]; 16.6 µM (active) in [10]; 1.87 µM (active) in test [11]; 11.8 µM (active) in test [12].

Regarding `COc1ccc2cccc(CCNC(C)=O)c2c1`, the Potency entry in test [13], in test [2], in [3], in test [4], in test [14] and in [8] was “inactive” in each case. Also, the Potency result in test [9], in [15] and in [12] was “inactive” in each case.

Turning to `O=C(O)c1cc(O)c2c(c1)C(=O)c1cccc(O)c1C2=O`, the Potency entry in test [1], in test [4], in [14] and in test [15] was “inactive” in each case. Besides, the Potency in test [16] was 38.2 µM (active).

As to `C=C1C(=O)OC(CCCCCCCC)C1C(=O)O` (stereo not drawn), the Potency result in test [1], in [3], in test [5], in [9] and in test [16] was “inactive” each time. The viability (% of DMSO) in [17] was 74% (active). In test [6], the Potency was 18.7 µM (active).

In the case of `CCOC(=O)C1=C(N)Oc2ccc(Br)cc2C1C(C#N)C(=O)OCC` (stereo not drawn), the Potency was 18.7 µM (active) in test [13]; 16.6 µM (active) in [2]; 8.33 µM (active) in test [17]; 20.9 µM (active) in test [3]; 23.5 µM (active) in test [4]; 18.7 µM (active) in [6]. Moreover, the Potency was 20.9 µM (active) in [7]; 16.6 µM (active) in test [14]; 20.9 µM (active) in test [8]; 18.7 µM (active) in test [9]; 18.7 µM (active) in test [18]; 18.7 µM (active) in [15]. Further, the Potency in test [19] was 14.8 µM (active); in test [20], 20.9 µM (active); in [16], 18.7 µM (active); in [12] it was 20.9 µM (active).

For the molecule `Cc1ccc(Nc2cc(-c3cccc(N4C(=O)c5ccccc5C4=O)c3)ncn2)cc1NS(C)(=O)=O`, the Potency in test [1] was 20.9 µM (active); in test [2], 18.7 µM (active); in test [17], 4.69 µM (active); in test [4] it was 18.7 µM (active); in test [6], 16.6 µM (active); in [14] it was 18.7 µM (active). Moreover, the Potency was 11.8 µM (active) in test [8]; 26.4 µM (active) in test [15]; 26.4 µM (active) in test [10]; 20.9 µM (active) in [20]; 20.9 µM (active) in [16]; 3.32 µM (active) in test [12].

`CCC(=O)O[C@]1(C(=O)CO)CC[C@H]2[C@@H]3CCC4=CC(=O)CC[C@]4(C)[C@@H]3CC[C@@]21C`: the Potency result in test [13], in [2], in [3], in test [4], in [9] and in [15] was “inactive” in each case.

In the case of `Clc1ccc(COC(Cn2ccnc2)c2ccc(Cl)cc2Cl)cc1` (stereo not drawn), the Potency in [1] is 26.4 µM (active); in [2], 20.9 µM (active); in test [6], 20.9 µM (active); in [15], 23.5 µM (active). For the same molecule, the Potency result in test [16] was “inactive”.

For the molecule `O=c1[nH]cnc2c1ncn2[C@H]1CC[C@@H](CO)O1`, the Potency result in [13], in test [2], in [3], in [4], in test [5] and in [14] was “inactive” throughout. The Potency result in test [15], in test [19], in [16] and in test [12] was “inactive” in each case.

As for `C[C@@H]1CCN(C(=O)CC#N)C[C@H]1N(C)c1ncnc2[nH]ccc12`, the Potency entry in test [13], in [2], in test [17], in test [14], in test [8] and in [15] was “inactive” throughout. Also, the Potency entry in test [20], in test [16] and in test [12] was “inactive” each time.

Turning to `Cc1ccc([C@@H]2O[C@H](CO)[C@@H](O)[C@H](O)[C@@H]2O)cc1Cc1ccc(-c2ccc(F)cc2)s1`, the Potency in test [1] was 20.9 µM (active); in test [2], 16.6 µM (active); in [9], 23.5 µM (active); in [15], 20.9 µM (active). Further, the Potency result in [14], in [18] and in test [16] was “inactive” throughout.

For the molecule `O=C1NC(=O)C(=Cc2ccc3c(c2)OC(F)(F)O3)S1`, the Potency in test [1] was 16.6 µM (active); in test [3], 13.2 µM (active); in test [6], 26.4 µM (active); in [14], 20.9 µM (active); in test [10] it was 13.2 µM (active); in test [11] it was 3.32 µM (active). Further, the Potency in [19] was 18.7 µM (active); in [20], 10.5 µM (active). The Potency entry in test [5] and in test [16] was “inactive” each time.

For the molecule `O=c1ccn([C@@H]2O[C@H](CO)[C@H](O)[C@H]2O)c(=O)[nH]1`, the Potency result in test [13], in test [2], in [3], in [4], in [6] and in test [7] was “inactive” throughout. The Potency entry in test [14], in [8] and in test [9] was “inactive” throughout. Besides, the Potency in [18] is 11.8 µM (active); in [20], 8.33 µM (active).

Take `CC(C)C[C@H](CC(=O)O)C(=O)N[C@@H](Cc1c[nH]c2ccccc12)C(=O)N[C@@H](C)c1ccccc1`: the Potency entry in [13], in [2], in test [3], in test [4], in [14] and in test [15] was “inactive” throughout. In addition, the Potency result in test [10], in test [19] and in [12] was “inactive” throughout.

On to `CC(C)n1cnc2c(NCCCCCCNC(=O)OC(C)(C)C)nc(NCCO)nc21`, for which the Potency in test [1] was 5.9 µM (active); in test [2], 7.43 µM (active); in test [4], 18.7 µM (active); in test [6] it was 23.5 µM (active); in test [14], 23.5 µM (active); in test [8], 23.5 µM (active). Moreover, the Potency was 1.05 µM (active) in test [10] and 23.5 µM (active) in test [19]. For the same molecule, in test [5], the Potency entry was “inactive”.

Consider `CNC(=O)c1ccc2cc(C3(O)CCn4cncc43)ccc2c1` (stereo not drawn), for which the Potency entry in test [1], in [2], in [3], in test [4], in test [5] and in test [7] was “inactive” each time. Also, the Potency result in test [14], in test [15], in test [10], in [19] and in [12] was “inactive” throughout.
